Assay [1] can be described thus: qHTS RealTime-Glo MT Cell Viability Assay in HEK293 cells - 40 hour (AID 1224874). Further: nearly all actives have a fitted effect of over 50% in size. Further: potency means the concentration at half of the fitted maximal effect. On max response: on the % scale 0 is the no-effect control and ±100 the full control effect. The note with it: RealTime-Glo luminescence; max response: stronger effect = lower value. The method, boiled down: (§1)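 600 HEK293 cells per well, dispensed already mixed with RealTime-Glo MT reagents. Compound dosing came 5 h later. The same wells were read for luminescence at 0, 8, 16, 24, 32 and 40 h of exposure at 37 C.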
On the technique in general: Quantitative high-throughput screening tests each substance at several concentrations.

A short description of assay [2]: A CellTox Green Cytotoxicity Assay to monitor cytotoxicity in HEK293 cells - 24 hour (AID 1224875). Further: nearly all actives have a fitted effect of over 45% in size. Further: potency means the concentration at half of the fitted maximal effect. The method, boiled down:
(§2)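 Dead-cell fluorescence measured kinetically: asymmetric cyanine dye, HEK293, 600 cells/well, 5 h settle, 23 nL cpd/DMSO, 37 C, reads 0–40 h every 8 h.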

A short description of assay [3]: qHTS RealTime-Glo MT Cell Viability Assay in HepG2 cells - 32 hour (AID 1224877). Further: nearly all actives have a fitted effect of over 55% in size. Further: potency means the concentration at half of the fitted maximal effect. The gist of the method: (§3)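 HepG2 cells (600/well) were dispensed with RealTime-Glo reagents, incubated 5 h at 37 °C, then treated with compounds in DMSO for up to 40 h. Nonlytic NanoLuc luminescence reflecting viable cells was read at each stated time point.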
The nature of assay [4]: A CellTox Green Cytotoxicity Assay to monitor cytotoxicity in HepG2 cells - 24 hour (AID 1224878). Further: nearly all actives have a fitted effect of over 45% in size. Further: potency means the concentration at half of the fitted maximal effect. On Cytotoxicity: on the % scale 0 is the no-effect control and ±100 the full control effect. The gist of the method:
(§4)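 First, HepG2 cells (600/well) mixed with reagent were plated; second, after 5 h at 37 C they received compounds via pintool; third, fluorescence was measured at 0 h through 40 h at 8 h intervals.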

The nature of assay [5]: A CellTox Green Cytotoxicity Assay to monitor cytotoxicity in HepG2 cells - 40 hour (AID 1224879). Further: nearly all actives have a fitted effect of over 40% in size. Further: potency means the concentration at half of the fitted maximal effect. The gist of the method:
as §4

A short description of assay [6]: qHTS RealTime-Glo MT Cell Viability Assay in HEK293 cells - 0 hour (AID 1224880). Further: top concentration of the series differs between compounds; on the % scale 0 is the no-effect control and ±100 the full control effect; nearly all actives have a fitted effect of over 45% in size. The method, boiled down: as §1
Assay [7] is described as follows: A CellTox Green Cytotoxicity Assay to monitor cytotoxicity in HEK293 cells - 32 hour (AID 1224881). Further: nearly all actives have a fitted effect of over 40% in size. Further: potency means the concentration at half of the fitted maximal effect. The method, boiled down:
as §2

A short description of assay [8]: A CellTox Green Cytotoxicity Assay to monitor cytotoxicity in HepG2 cells - 0 hour (AID 1224882). Further: on the % scale 0 is the no-effect control and ±100 the full control effect; nearly all actives have a fitted effect of over 35% in size. The method, boiled down: as §4
Assay [9] is described as follows: A CellTox Green Cytotoxicity Assay to monitor cytotoxicity in HEK293 cells - 8 hour (AID 1224884). Further: nearly all actives have a fitted effect of over 35% in size. Further: potency means the concentration at half of the fitted maximal effect. The gist of the method:
as §2

Assay [10] can be described thus: qHTS RealTime-Glo MT Cell Viability Assay in HepG2 cells - 16 hour (AID 1224885). Further: nearly all actives have a fitted effect of over 50% in size. Further: potency means the concentration at half of the fitted maximal effect. The gist of the method: as §3
The nature of assay [11]: qHTS RealTime-Glo MT Cell Viability Assay in HEK293 cells - 24 hour (AID 1224886). Further: nearly all actives have a fitted effect of over 50% in size. Further: potency means the concentration at half of the fitted maximal effect. The method, boiled down: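 HEK293 cells seeded with NanoLuc/prosubstrate reagent, rested 5 h at 37 C, then dosed and kept at 37 C up to 40 h. Nonlytic real-time luminescence from viable cells read at 0, 8, 16, 24, 32 and 40 h.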
A short description of assay [12]: qHTS RealTime-Glo MT Cell Viability Assay in HEK293 cells - 8 hour (AID 1224887). Further: nearly all actives have a fitted effect of over 50% in size. Further: potency means the concentration at half of the fitted maximal effect. The method, boiled down: as §1
Assay [13] is described as follows: A CellTox Green Cytotoxicity Assay to monitor cytotoxicity in HEK293 cells - 16 hour (AID 1224888). Further: nearly all actives have a fitted effect of over 35% in size. Further: potency means the concentration at half of the fitted maximal effect. The method, boiled down: as §2
Assay [14] in a line: qHTS RealTime-Glo MT Cell Viability Assay in HepG2 cells - 0 hour (AID 1224889). The method, boiled down: as §3
Assay [15] can be described thus: qHTS assay to identify small molecule antagonists of the estrogen receptor alpha (ER-alpha) signaling pathway using the BG1 cell line in the presence of 0.1 nM 17-beta-estradiol - cell viability counter screen (AID 1259241). Further: nearly all actives have a fitted effect of over 40% in size. Further: potency means the concentration at half of the fitted maximal effect. The method, boiled down:
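Cells were plated and left 24 hr, compounds in DMSO were pinned in, 17beta-estradiol was added to 0.1 nM final, and after 22 hr CellTiter-Fluor reagent was added for 30 min before fluorescence was read.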

Assay [16] can be described thus: qHTS assay to identify small molecule antagonists of the androgen receptor (AR) signaling pathway using the MDA cell line in the presence of 0.5 nM R1881 - cell viability counter screen (AID 1259242). Further: nearly all actives have a fitted effect of over 45% in size. Further: potency means the concentration at half of the fitted maximal effect. The method, boiled down: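 qHTS format. MDA-kb2 (MMTV-luc, AR/GR responsive) + cpd + 0.5 nM R1881 final, 16 hr 37C/0% CO2 → CellTiter-Fluor 30 min → fluorescence intensity.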

For assay [17], the target named is Androgen receptor (Homo sapiens) (UniProt P10275). In words: qHTS assay to identify small molecule antagonists of the androgen receptor (AR) signaling pathway using the MDA cell line in the presence of 0.5 nM R1881 (AID 1259243). The gist of the method:
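Antagonist mode quantitative HTS in MDA-kb2 MMTV-luciferase cells, agonist R1881 at 0.5 nM final, 16 hr exposure at 37C and 0% CO2, luminescent detection.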

Assay [18] can be described thus: A CellTox Green Cytotoxicity Assay to monitor cytotoxicity in HepG2 cells - 8 hour (AID 1224890). Further: nearly all actives have a fitted effect of over 45% in size. Further: potency means the concentration at half of the fitted maximal effect. The gist of the method: as §4

Here are results for nine molecules from PubChem BioAssay (Tox21).

The structures appear in SMILES notation. Values joined by “and” are separate entries in the source; they are usually repeats but may differ in a detail not shown here. Equal entries are not always repeated. Records with an inconclusive call do not appear. The source holds several records for some structures; these can differ, active in one and inactive in another. Active and inactive are the calls of the source. The call rests on the fitted dose curve; in most records, active means well fitted curve in the direction sought with a large enough effect in the repeat runs; inconclusive means weak or mixed curves; inactive means no such curve, though single readings can be large; an effect the other way counts as inactive or inconclusive.

Sequence of Androgen receptor (Homo sapiens) (P10275 whole entry, looked up): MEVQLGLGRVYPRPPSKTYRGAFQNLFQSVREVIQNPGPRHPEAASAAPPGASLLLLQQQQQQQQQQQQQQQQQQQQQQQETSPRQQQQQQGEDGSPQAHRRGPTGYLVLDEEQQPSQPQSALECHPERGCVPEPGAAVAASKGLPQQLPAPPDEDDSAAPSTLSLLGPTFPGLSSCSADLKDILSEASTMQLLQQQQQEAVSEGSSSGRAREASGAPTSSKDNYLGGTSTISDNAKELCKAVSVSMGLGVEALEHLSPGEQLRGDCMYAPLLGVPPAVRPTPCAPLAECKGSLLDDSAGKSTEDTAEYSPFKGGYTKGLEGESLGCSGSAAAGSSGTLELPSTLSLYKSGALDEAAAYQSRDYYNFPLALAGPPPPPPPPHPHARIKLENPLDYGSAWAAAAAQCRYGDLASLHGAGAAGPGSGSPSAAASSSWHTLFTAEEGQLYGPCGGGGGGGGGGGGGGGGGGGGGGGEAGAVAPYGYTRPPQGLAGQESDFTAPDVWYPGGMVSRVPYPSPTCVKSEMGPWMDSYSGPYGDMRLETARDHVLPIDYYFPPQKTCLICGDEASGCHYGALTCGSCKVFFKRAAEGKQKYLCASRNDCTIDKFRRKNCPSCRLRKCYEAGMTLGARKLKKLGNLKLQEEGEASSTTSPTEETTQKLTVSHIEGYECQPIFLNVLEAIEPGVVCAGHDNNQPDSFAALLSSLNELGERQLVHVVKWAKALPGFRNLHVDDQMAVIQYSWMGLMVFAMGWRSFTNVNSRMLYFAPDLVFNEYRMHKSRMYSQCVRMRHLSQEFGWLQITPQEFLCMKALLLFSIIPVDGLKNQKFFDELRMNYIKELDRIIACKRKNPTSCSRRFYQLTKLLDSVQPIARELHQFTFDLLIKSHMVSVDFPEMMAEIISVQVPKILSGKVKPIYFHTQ

As for `CC(=O)[O][Hg][c]1ccccc1`, the Potency in [1] is 306 nM (active) and 977 nM (active) and 213 nM (active); in [2], 863 nM (active) and 1.38 µM (active) and 1.07 µM (active); in [3], 1.72 µM (active) and 1.95 µM (active) and 1.07 µM (active); in assay [4], 1.93 µM (active) and 2.45 µM (active) and 1.34 µM (active); in assay [5], 1.22 µM (active) and 1.95 µM (active) and 1.07 µM (active); in assay [7], 611 nM (active) and 977 nM (active) and 213 nM (active). Also, the Potency in assay [10] was 1.72 µM (active) and 1.74 µM (active) and 1.07 µM (active); in [11] it was 344 nM (active) and 1.1 µM (active) and 239 nM (active); in [12] it was 433 nM (active) and 1.55 µM (active) and 425 nM (active); in assay [13], 1900 nM (active); in assay [15], 4.81 µM (active) and 9.69 µM (active) and 11.9 µM (active); in [16], 1.92 µM (active) and 6.11 µM (active) and 2.66 µM (active). Also, the Potency in [17] is 606 nM (active) and 2.43 µM (active) and 1.19 µM (active). Moreover, the molecule was called inactive in assay [6]. In addition, the Potency result in assay [8], in [9] and in assay [14] was “inactive” each time.

In the case of `CCCC[N+]1(C)CCCC1`, the max response in [1] is 0.73% (inactive) [middle of 7 runs]. The Potency entry in assay [2], in assay [3], in [4], in assay [5], in assay [7] and in assay [8] was “inactive” throughout. Besides, the Potency entry in assay [9], in assay [10], in [11], in assay [12], in assay [13] and in assay [14] was “inactive” in each case. The Potency result in assay [15] and in assay [16] was “inactive” throughout. In addition, the molecule was called inactive in assay [6].

Turning to `C1CCC(NC2CCCCC2)CC1`, the max response in assay [1] is 3.03% (inactive) and 3.3% (inactive) and 2.02% (inactive). Moreover, the Potency result in assay [2], in assay [3], in assay [4], in [5], in [7] and in assay [8] was “inactive” throughout. For the same molecule, the Potency result in assay [9], in assay [10], in assay [11], in assay [12], in assay [13] and in [14] was “inactive” each time. Besides, the Potency entry in assay [15] and in assay [16] was “inactive” throughout. Moreover, the outcome in assay [6] was inactive.

For the molecule `CCCC[n+]1cccc(C)c1`, the max response in assay [1] was 7.15% (inactive) [middle of 6 runs]. The Potency entry in assay [2], in assay [4], in assay [5], in [7], in assay [8] and in assay [9] was “inactive” in each case. Also, the Potency result in assay [10], in [11], in assay [12], in assay [13], in assay [14] and in assay [15] was “inactive” in each case. Moreover, in [16], the Potency entry is “inactive”. Also, the Potency entry in assay [3] is “inactive and 55.7 µM (active)”. The molecule was called inactive in assay [6].

Regarding `CCCCCCCCCCCCCC[P+](CCCCCC)(CCCCCC)CCCCCC`, the Potency was 2.47 µM (active) and 1.75 µM (active) and 1.23 µM (active) in assay [1]; 11 µM (active) and 19.7 µM (active) and inactive in [3]; 11 µM (active) and 17.5 µM (active) and inactive in assay [4]; 12.4 µM (active) and 17.5 µM (active) and 48.9 µM (active) in [5]; 12.4 µM (active) and 19.7 µM (active) in assay [7]; 19.6 µM (active) and 22.1 µM (active) and inactive in assay [9]. Also, the Potency in assay [10] is 13.9 µM (active) and 19.7 µM (active) and inactive; in assay [11] it was 5.52 µM (active) and 6.22 µM (active) and 3.46 µM (active); in assay [12] it was 12.4 µM (active) and 17.5 µM (active); in assay [18], 19.6 µM (active) and 22.1 µM (active) and inactive; in [16], 9.73 µM (active) and 13.8 µM (active). Besides, in assay [6], the molecule was classed as inactive. The Potency result in [8] and in assay [14] was “inactive” throughout.

As to `Oc1ccccc1-c1ccccc1`, the max response in [1] is -9.5% (inactive) [middle of 4 runs]. The Potency entry in [2], in [3], in [7], in assay [8], in assay [9] and in assay [10] was “inactive” in each case. Besides, the Potency result in [11], in [12], in assay [13], in assay [14], in assay [15] and in assay [16] was “inactive” in each case. Also, the result in assay [6] was inactive.

For the molecule `O=C(O)COc1ccc(Cl)cc1Cl`, the max response in [1] was 5.16% (inactive) [middle of 6 runs]. Also, the Potency entry in [2], in assay [3], in assay [4], in assay [5], in assay [7] and in assay [8] was “inactive” each time. Also, the Potency result in assay [9], in assay [10], in assay [11], in [12], in assay [13] and in assay [14] was “inactive” each time. The Potency entry in assay [18], in assay [15] and in [16] was “inactive” throughout. In addition, the molecule was called inactive in assay [6].

As for `OCCOc1ccccc1`, the max response in assay [1] was -3.05% (inactive) and 0.273% (inactive) and 2.22% (inactive). Besides, the Potency result in assay [2], in assay [3], in assay [4], in assay [5], in [7] and in assay [8] was “inactive” in each case. The Potency result in assay [9], in [10], in [11], in [12], in [13] and in [14] was “inactive” in each case. In addition, the Potency result in assay [15] and in assay [16] was “inactive” in each case. Further, in assay [6], the call was inactive.

On to `COP(=O)(OC)OC=C(Cl)Cl`, for which the max response in assay [1] was 12.8% (inactive) and 2.89% (inactive) and 15.7% (inactive). The Potency result in [2], in assay [3], in assay [4], in assay [5], in assay [7] and in assay [8] was “inactive” in each case. The Potency entry in [9], in assay [10], in [11], in assay [12], in [13] and in [14] was “inactive” in each case. Moreover, the Potency entry in [18], in assay [15] and in assay [16] was “inactive” throughout. The outcome in assay [6] was inactive.
